BAZ2B inh: inhibitors of human BAZ2B bromodomain; Q9UIF8; AlphaScreen BAZ2B-H3K14Ac peptide displacement; Potency, µM (titrated, usually from 114 µM), for inactives: top-dose activity change, negative = inhibition, hits mostly inhibitors; actives 4.4% (n = 360,000); note: % is set by controls: 0 for no effect and ±100 for the full control effect; nearly all actives have a fitted effect of over 60% in size
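Inhibition is scored as reduced AlphaScreen emission. The BAZ2B/b-H3(5-23)K14Ac complex (50 nM each) in PBS pH 7.4, 0.01% Tween-20 meets compound (up to 110 uM) for 30 min at RT before bead addition.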
G9a inh: blocks human histone lysine methyltransferase G9a; Q96KQ7; G9a H3K9 monomethylation, AlphaScreen, 2 h; Potency, µM (highest dose often 102 µM), for inactives: top-dose activity, negative = inhibition, actives largely listed as inhibitors; actives 8.8% (n = 350,000); AID 504332; note: % is set by controls: 0 for no effect and ±100 for the full control effect; nearly all actives have a fitted effect of over 75% in size
Target sequence (Q96KQ7 913-1193 limits assumed): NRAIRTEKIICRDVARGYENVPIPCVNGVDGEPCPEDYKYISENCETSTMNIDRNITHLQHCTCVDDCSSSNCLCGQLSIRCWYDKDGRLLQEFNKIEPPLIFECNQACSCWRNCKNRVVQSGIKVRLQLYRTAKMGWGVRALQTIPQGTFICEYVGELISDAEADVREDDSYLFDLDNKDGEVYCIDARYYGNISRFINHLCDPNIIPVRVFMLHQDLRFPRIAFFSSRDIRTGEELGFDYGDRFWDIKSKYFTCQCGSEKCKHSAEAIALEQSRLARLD
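Compounds were preincubated with 20 nM G9a for 15 min, after which biotinylated H3K9 peptide (500 nM) and SAM (20 uM) started a 2 h room-temperature reaction. Monomethylated product was quantified by antibody-based AlphaScreen chemiluminescence.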
JMJD2A Tudor: blocks the human JMJD2A Tudor domain | O75164 | AlphaScreen JMJD2A-Tudor / H3K4me3 peptide binding | Potency, µM (titrated, usually from 114 µM), inactives show at the top dose activity change, negative = inhibition, hits mostly inhibitors | actives 4.4% (n = 390,000) | AID 504339; note: % is set by controls: 0 for no effect and ±100 for the full control effect; nearly all actives have a fitted effect of over 50% in size
HP1b binding inh: inhibitors of HP1-beta chromodomain binding to methylated histone tails. Potency, µM (doses to about 114 µM), inactives show top-dose activity change, negative = inhibition, hits mostly inhibitors. AID 540317. actives 0.56% (n = 390,000). P83916. AlphaScreen HP1-beta / biotin-H3K9me3 peptide binding; note: nearly all actives have a fitted effect of over 70% in size
Target sequence (P83916 whole entry, looked up): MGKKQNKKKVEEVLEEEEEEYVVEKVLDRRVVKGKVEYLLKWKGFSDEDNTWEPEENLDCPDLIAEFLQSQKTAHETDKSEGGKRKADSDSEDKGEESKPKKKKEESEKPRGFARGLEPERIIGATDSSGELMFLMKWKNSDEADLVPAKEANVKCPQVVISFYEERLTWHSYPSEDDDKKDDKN
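Compound inhibition of the preformed complex between 50 nM HP1-beta and 50 nM biotinylated H3K9me3 peptide was read by AlphaScreen. Buffer was PBS pH 7.4 with 0.01% Tween-20. Incubations ran 30 min at room temperature, with 10 ug/mL donor/acceptor beads.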
ALOX12 inh: inhibitors of human 12S-lipoxygenase ALOX12. actives 1.1% (n = 580,000). P18054. purified 12hLO, xylenol orange hydroperoxide absorbance. Potency, µM (top dose mostly 108 µM), for the others: top-dose activity change, negative = inhibition, hits mostly inhibitors; note: % is set by controls: 0 for no effect and ±100 for the full control effect
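Purified human 12hLO at 150 nM in 25 mM Hepes, 0.01% Triton X-100, pH 7.0, preincubated 15 min at room temperature with compound. Reaction started with 40 uM arachidonic acid, 30 min at room temperature. Hydroperoxide measured by Fe-xylenol orange, 573/405 nm absorbance ratio.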
PLK1 PBD inh: PLK1 (human) polo-box domain binding inhibition; AID 720504; P53350; Potency, µM, inactives show max response, negative = inhibition, hits mostly inhibitors; actives 2.8% (n = 360,000); Plk1 PBD binding of FITC phosphopeptide, fluorescence polarization; note: series mostly up to about 57 µM; % is set by controls: 0 for no effect and ±100 for the full control effect; nearly all actives have a fitted effect of over 65% in size
* marks the source's active call; other numbers are inactive results; u = inconclusive; x = no result shown; [ ] = dose if it differs, or a comment. Hits are enriched below; roughly 9% of the tested compounds scored in any of these assays. Calls come from the whole dose curve; as a rule, active = well fitted curve in the direction sought with a large enough effect; inconclusive = small, poorly fitted or top-dose-only effect, or another doubt; inactive = no such curve, though single readings can be large; an effect the other way counts as inactive or inconclusive. Potency is the fitted concentration of half-maximal effect.

SMILES	BAZ2B inh	G9a inh	JMJD2A Tudor	HP1b binding inh	ALOX12 inh	PLK1 PBD inh
Cc1ccc(N2CN=c3s/c(=C\c4cccnc4)c(=O)n3C2)cc1	-5%	8%	-9%	40%	1%	-11%
COCc1cn(C[C@H]2C[C@@H](NCc3cccnc3)[C@H](O)[C@@H]2O)nn1	x	x	x	x	22µM*	x
COc1cc2c(cc1OC)[N+]([O-])=C(c1ccccc1)C2=O	x	x	x	x	1%	x
CCC1(CC)NC(=O)N(CC(=O)N2CCN(S(=O)(=O)c3cccc(F)c3)CC2)C1=O	-9%	34%	1%	25%	-2%	-2%
O=Cc1sc(=O)n(Cc2cccc(C(=O)O)c2)c1Cl	2%	u	-17%	41%[57 µM]	-21%	30µM*
CC(=O)c1cccc(NC(=O)c2cc3c(n2C)CCN(Cc2cccc(F)c2)C3)c1	x	x	x	x	8%	x
Cc1ccc(-n2c(O)cnc2Nc2nc(C)cc(C)n2)cc1	-37%	48%[12.7 µM]	u	9%	u	-9%
Cc1cc(C)nc(NCC(O)CNc2ccccc2C)n1 (stereo not drawn)	-28%	10%	-24%	-8%	-26%	-8%
Cc1ccc(C)c(-n2cc(CNCCc3cnccn3)c(-c3ccccc3)n2)c1	-20%	0%	-8%	31%	-4%	3%
O=C(c1cccs1)n1cc(C(=S)N2CCOCC2)c2ccccc21	u	28µM*	u	2%	u	-4%
COc1ccccc1NS(=O)(=O)c1cc(NC(=O)c2ccccc2F)ccc1N1CCOCC1	-12%	u	-26%	-14%	-2%	27µM*
O=C(O)C1CCCNC1 (stereo not drawn)	2%	-3%[59 µM]	-17%	24%	x	-9%
C=CCn1c(CSc2ccc(C)cc2)n[nH]c1=S	-25%	8.9µM*	12%	63%	u	2%
CCCn1c(O)c(N=Nc2ccc3ccccc3n2)c2ccccc21	6%	32%[59 µM]	-5%	40%	-32%	u
CC(=O)C1=C(C)NC(SCC(=O)c2cc(Cl)ccc2Cl)=C(C#N)C1c1ccco1 (stereo not drawn)	2%	32µM*	u	-3%	u	-18%
O=S(=O)(c1cccc(C(F)(F)F)c1)N1CCN(C(=S)NCc2ccco2)CC1	-30%	u	-19%	-12%	-7%	-16%
O=C(O)c1cccc(N2C(=O)c3cccc4cccc(c34)C2=O)c1	-12%	11%	-8%	29%	2%	-13%
Cc1ccc(C2C(C#N)=C3N=C(N)c4ccccc4N3C3=C2C(=O)CCC3)cc1 (stereo not drawn)	50µM*	u	u	6%	-25%	-1%
COC(=O)[C@@H](N)CS	-31%	8.9µM*	u	-25%	u	24µM*
N/C(=N\OC(=O)c1csnn1)c1ccc(C(F)(F)F)cc1	-1%	18µM*	-5%	-20%	u	-7%
Cc1c(Cl)cccc1NC(=S)N=Nc1c(O)n(CN2CCOCC2)c2ccccc12	u	u	u	1%	x	-10%
COc1cc(C)ccc1OCCCOc1ccccc1Br	51%	x	-13%	68%	0%	-1%
CNC(=O)CSc1nnc(NC(=O)Nc2ccccc2)s1	2%	16µM*	-4%	99%	u	x
COc1ccc(Nc2nc(CN3CCOCC3)nc3sc4c(c23)CCC(C)C4)cc1OC (stereo not drawn)	-7%	-2%	x	x	x	x
COc1ccc(NC(=O)/C(C#N)=C/c2ccc(C)o2)cc1	-3%	-3%[59 µM]	-18%	15%	-17%	x
SMILES	BAZ2B inh	G9a inh	JMJD2A Tudor	HP1b binding inh	ALOX12 inh	PLK1 PBD inh
Nc1nc2c(c(=O)[nH]1)CN(Cc1ccccc1)CC2	6%	2%[12.7 µM]	4%	67%	15%	-15%
CC(NC(=O)c1cccc(CS(C)(=O)=O)c1)c1ccccc1 (stereo not drawn)	x	x	x	x	-5%	x
CC/C(=N\NC(=O)c1cc(C)oc1C)c1ccc(OC(F)F)cc1	x	x	x	x	14%	-2%
CCOC(=O)NCc1ccc2c(c1)cc(C)n2C	-37%	16%[12.7 µM]	-27%	-7%	-8%	3%
CCOc1ccc(Nc2nc(Cc3nnc(SCC(=O)NC4CCCCC4)n3C)cs2)cc1	50µM*	-8%[12.7 µM]	56µM*	-1%	21%	-1%
O=[N+]([O-])c1cccnc1Nc1cc(Cl)cc(Cl)c1	x	x	x	x	7%	x
COCCNC(=O)NC(=O)CN(C)CCCc1ccccc1	x	x	x	x	-12%	x
CCN(C(=O)CSc1nc2cc(C(=O)O)ccc2c(=O)n1-c1ccccc1F)C1CCS(=O)(=O)C1 (stereo not drawn)	x	x	-10%	49%	-1%	1%
O=C1C2C3C=CC(CC3)C2C(=O)N1/N=C/c1c(O)ccc2ccccc12 (stereo not drawn)	-5%	25µM*	-7%	19%	13%	-7%
CC1(C)CC(=O)C=C(Nc2cccc(F)c2)C1	-11%	-9%	u	13%	0%	30µM*
O=C1N/C(=C/c2cccn2-c2ccccc2)C(=O)N1Cc1ccc(F)cc1	-24%	13µM*	-30%	12%	-14%	-2%
CC(C)(C)NC(=O)CCc1nnc(Cc2c[nH]c3ccccc23)o1	18%	45µM*	-15%	35%	-14%	-6%
Cc1cc(-c2nc3ccccc3c(=O)o2)ccc1[N+](=O)[O-]	-17%	-28%	-15%	12%	0%	1%
C/C(=N\NC(=O)c1cccnc1)c1ccccc1	-21%	29%	1%	49%	-19%	-7%
CCCCCC(=O)NNC(=S)NC(C)=O	11%	18µM*	45µM*	-1%	-3%	-26%
Nc1ccc2nc3c(=O)n(CCc4ccccc4)c(=O)[nH]c3nc2c1	7%	x	0%	25%	-24%	4.2µM*
CC(C)(C)NC(=O)C(c1ccncc1)N(CC1CCCO1)C(=O)Cn1nnc(-c2ccc(F)cc2)n1 (stereo not drawn)	-14%	-2%	-12%	13%	-2%	-7%

Screening results: PubChem, National Center for Advancing Translational Sciences (NCATS)
